T cruzi growth-1: T. cruzi intracellular proliferation inhibitors, primary screen, cell-based, beta-gal Tulahuen parasites, NIH3T3 host, luminescence; T. cruzi beta-gal in NIH3T3, GalScreen luminescence, 90 h; inhibition, % at 8.34 µM; 5.9% of 77,000 active;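 active = mean inhibition above about 93%, with at least 55% of replicates each passing it, limit read from the data, passing the limit was not always enough; inconclusive = only one of those two conditions holds; inactive = neither condition holds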
Pf Dd2 inh: P. falciparum Dd2 growth inhibitors, primary screen, SYBR Green fluorescence, single dose replicates; 72 h; hits give low values; activity change, % at 10 µM; 2.3% of 94,000 active; AID 1159554, 2015; in the data active = activity change below about -80%; inconclusive = no clear call, values can overlap the other calls
C diff HTS: C. difficile growth inhibitors, primary screen, HTS | AID 1259249, 2017 | 0.25% of 86,000 active | growth activity, negative = inhibition, % at 16 µg/mL (by protocol) | Clostridium difficile clinical isolate growth, OD600, 24 h; hits give low values;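 active = mean growth activity at or below -80% and every replicate also at or below -80%; inconclusive = mean at or below -80% but some replicate above -80%; inactive = mean growth activity above -80%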
T cruzi growth-2: T. cruzi intracellular proliferation inhibitors, confirmation, cell-based, NIH3T3 host, beta-gal parasite, luminescence, cherry-pick; shares compounds with T cruzi growth-1; T. cruzi beta-gal in NIH3T3, GalScreen luminescence, 90 h; inhibition, % at 8.35 µM; 72% of 5,600 active; AID 651739, 2012;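 active = mean replicate inhibition above about 95% and at least 55% of replicates individually reaching it, limit read from the data; inconclusive = only one of the two criteria is met; inactive = neither criterion is met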
T cruzi growth-3: inhibitors of intracellular T. cruzi replication, confirmation, NIH3T3 host cells, beta-gal parasites, cherry-pick, set 2; inhibition, % at 2.09 µM; shares compounds with T cruzi growth-1; 21% of 5,600 active; T. cruzi beta-gal in NIH3T3, GalScreen luminescence, 90 h;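 active = mean inhibition above about 95%, with at least 55% of replicates also reaching it, limit read from the data; inconclusive = meets just one of the two conditions; inactive = meets neither condition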
NIH3T3 tox: cytotoxicity in mouse NIH/3T3 fibroblasts, confirmation, cytotoxicity control for T. cruzi proliferation inhibitor project, cell-based, cherry-pick, single point | shares compounds with T cruzi growth-1 | cytotoxicity (signal decrease), % at 8.35 µM | 14% of 5,600 active | AID 651742, 2012 | NIH/3T3 viability, CellTiter-Glo ATP luminescence, 90 h;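 active = mean signal decrease across replicates above about 35% based on untreated-well scatter, with enough replicates individually passing, limit read from the data; inconclusive = no rule stated though some were filed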
3T3 cytotox 2: NIH/3T3 fibroblast cytotoxicity, confirmation, cytotoxicity control, cell-based, cherry-pick, single point, set 2; NIH/3T3 viability, CellTiter-Glo ATP luminescence, 90 h; AID 651744, 2012; shares compounds with T cruzi growth-1; inhibition, % at 24.9 µM; 56% of 5,600 active;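 active = mean loss of cell viability signal at or above a set limit, and enough replicates individually reaching it; inconclusive = meets only the mean limit or only the replicate share; inactive = meets neither condition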
A number is an active result; n = inactive; u = inconclusive; x = no result given. A selection: hits, their analogues and other compounds. The true share with any hit is near 6.7%.

SMILES | T cruzi growth-1 | Pf Dd2 inh | C diff HTS | T cruzi growth-2 | T cruzi growth-3 | NIH3T3 tox | 3T3 cytotox 2
C[C@H](O)C#Cc1ccc2c(c1)O[C@@H](CN(C)Cc1ccccn1)[C@@H](C)CN([C@H](C)CO)S2(=O)=O | n | n | n | x | x | x | x
COc1ccc(NC(=O)N2[C@@H]3CNC[C@H]2C3c2ccc(-c3ccccc3C)cc2)cc1 (stereo not given in full) | x | n | n | x | x | x | x
C[C@H]1CN([C@@H](C)CO)C(=O)c2cccc(NC(=O)c3cnccn3)c2O[C@@H]1CN(C)C(=O)Nc1ccccc1 | n | n | n | x | x | x | x
C[C@H]1CCCCO[C@@H](CN(C)C(=O)Nc2ccc3c(c2)OCO3)[C@@H](C)CN([C@@H](C)CO)C(=O)c2cc(NC(=O)NC3CCCCC3)ccc2O1 | 117.7 | n | n | 112.7 | n | n | n
C[C@@H]1CN([C@H](C)CO)S(=O)(=O)c2ccc(/C=C/c3ccccc3)cc2O[C@@H]1CN(C)Cc1cncnc1 | n | n | n | x | x | x | x
Cc1noc(C)c1NC(=O)N(C)C[C@@H]1OCCCC[C@H](C)Oc2ccc(NC(=O)Cc3ccccc3)cc2C(=O)N([C@@H](C)CO)C[C@H]1C | n | n | n | x | x | x | x
CCNC(=O)C[C@H]1CC[C@H]2[C@H](COc3ccc(NC(=O)Nc4ccccc4C)cc3C(=O)N2C)O1 | n | n | n | x | x | x | x
COc1ccc(NC(=O)Nc2ccc3c(c2)CC(=O)N([C@@H](C)CO)C[C@@H](C)[C@H](CN(C)CC2CCCCC2)O3)cc1 | 120 | -90 | n | 99 | n | n | 104
OC[C@H]1[C@H](c2ccc(-c3ccccc3F)cc2)[C@@H]2CN(Cc3cccnc3)CCCCN12 | n | n | n | x | x | x | x
C[C@H]1CN([C@@H](C)CO)S(=O)(=O)c2ccc(C#Cc3ccccc3)cc2O[C@@H]1CN(C)C | 101.5 | n | n | 105.1 | n | n | 103.4
C[C@@H]1CCCCO[C@H](CN(C)CC2CC2)[C@@H](C)CN([C@@H](C)CO)C(=O)c2cc(NS(=O)(=O)c3cccs3)ccc2O1 | n | n | n | x | x | x | x
C[C@H](CO)N1C[C@H](C)[C@H](CN(C)C(=O)CC2CC2)Oc2ncc(-c3ccc(C#N)cc3)cc2C1=O | n | n | n | x | x | x | x
O=C(Nc1ccccc1)N1CC(=O)N2[C@H](CO)[C@@H](c3ccc(C#CC4CCCC4)cc3)[C@@H]2C1 | x | n | n | x | x | x | x
COCC#Cc1ccc2c(c1)O[C@H](CN(C)Cc1ccccc1)[C@@H](C)CN([C@@H](C)CO)S2(=O)=O | u | n | n | 102 | n | n | 104
Cc1cccc(-c2ccc([C@H]3[C@H](CO)N4CCCCN(C(=O)c5ccncc5)C[C@@H]34)cc2)c1 | n | n | n | x | x | x | x
COc1ccc(C#Cc2cnc3c(c2)C(=O)N([C@@H](C)CO)C[C@H](C)[C@@H](CN(C)C(=O)c2ccccc2F)O3)cc1 | 113.3 | n | n | 98.1 | n | n | n
CCS(=O)(=O)N1CCCCN2[C@H](CO)[C@H](c3ccc(-c4cccc(C#N)c4)cc3)[C@H]2C1 | 128 | n | n | 97 | n | 53 | 46
N#Cc1ccc(-c2ccc([C@H]3[C@@H](CO)N4CCCCN(S(=O)(=O)c5ccccc5)C[C@@H]34)cc2)cc1 | 95.5 | n | n | 106.5 | n | n | n
COc1ccc(-c2ccc3c(c2)O[C@@H](CN(C)CC2CCOCC2)[C@H](C)CN([C@@H](C)CO)S3(=O)=O)cc1 | 93 | n | n | 100 | 101 | 51 | 67
N#C[C@@H]1[C@@H](c2ccc(C#Cc3ccccc3F)cc2)[C@@H](CO)N1C(=O)C1CC1 | n | n | n | x | x | x | x
N#Cc1ccc(-c2ccc([C@@H]3[C@@H](CO)N4CCCCN(S(=O)(=O)c5ccccc5)C[C@H]34)cc2)cc1 | n | n | n | x | x | x | x
C[C@@H]1CCCCO[C@H](CN(C)CC2CCCCC2)[C@H](C)CN([C@@H](C)CO)C(=O)c2cc(NC(=O)c3ccccc3)ccc2O1 | n | n | n | x | x | x | x
CCC(=O)N1C[C@H](O)COC[C@H]2O[C@@H](CC(=O)N3CCCCC3)CC[C@@H]21 | n | n | n | x | x | x | x
COCC#Cc1ccc2c(c1)O[C@@H](CN(C)C(=O)NC(C)C)[C@H](C)CN([C@@H](C)CO)S2(=O)=O | n | x | n | x | x | x | x
CC(C)CC#Cc1ccc([C@H]2[C@H](CO)N3C(=O)CN(S(=O)(=O)c4ccccc4)C[C@@H]23)cc1 | x | n | n | x | x | x | x
SMILES | T cruzi growth-1 | Pf Dd2 inh | C diff HTS | T cruzi growth-2 | T cruzi growth-3 | NIH3T3 tox | 3T3 cytotox 2
C[C@@H]1CCCCO[C@@H](CN(C)C(=O)c2ccncc2)[C@H](C)CN([C@H](C)CO)C(=O)c2cc(NC(=O)c3ccncc3)ccc2O1 | n | n | n | x | x | x | x
OC[C@H]1[C@H](c2ccc(-c3ccccc3F)cc2)[C@@H]2CN(Cc3ccncc3)CCCCN12 | 105.7 | n | n | 101.2 | n | n | 102.7
C[C@H](CO)N1C[C@H](C)[C@@H](CN(C)Cc2ccc(Cl)c(Cl)c2)Oc2c(NC(=O)Nc3ccc4c(c3)OCO4)cccc2C1=O | n | n | x | x | x | x | x
C[C@@H]1CN([C@@H](C)CO)S(=O)(=O)c2ccc(Br)cc2O[C@H]1CN(C)Cc1ccccc1 | 99 | n | n | n | n | n | 104
C[C@@H]1CCCCO[C@H](CN(C)C(=O)Nc2ccc3c(c2)OCO3)[C@@H](C)CN([C@H](C)CO)C(=O)c2cc(NC(=O)C3CCCCC3)ccc2O1 | n | n | n | x | x | x | x
C[C@H]1CN([C@@H](C)CO)C(=O)c2cc(NC(=O)Nc3cccc4ccccc34)ccc2O[C@@H]1CN(C)Cc1ccc(C(F)(F)F)cc1 | 87 | n | n | 109 | n | n | n

Assay outcomes (PubChem)
